Measurements taken from the supplement of paper PMC11732987, “Enantioselective OTUD7B fragment discovery through chemoproteomics screening and high-throughput optimisation” (Communications Chemistry, 2025).

Columns and labels:
Test in all cases: log2 ratio of Biotin-Ahx-Ub-VS probe labelling (fragment/DMSO); higher = less target engagement (more negative = stronger competition), active = hit call of the paper (q ≤ 0.05, log2 ratio ≤ -1)
Conditions in all cases: compound concentration: 200 uM; treatment time: 3 h
USP42 = biological target: T1, USP42 (UniProt Q9H9J4)
T1 sequence (whole entry): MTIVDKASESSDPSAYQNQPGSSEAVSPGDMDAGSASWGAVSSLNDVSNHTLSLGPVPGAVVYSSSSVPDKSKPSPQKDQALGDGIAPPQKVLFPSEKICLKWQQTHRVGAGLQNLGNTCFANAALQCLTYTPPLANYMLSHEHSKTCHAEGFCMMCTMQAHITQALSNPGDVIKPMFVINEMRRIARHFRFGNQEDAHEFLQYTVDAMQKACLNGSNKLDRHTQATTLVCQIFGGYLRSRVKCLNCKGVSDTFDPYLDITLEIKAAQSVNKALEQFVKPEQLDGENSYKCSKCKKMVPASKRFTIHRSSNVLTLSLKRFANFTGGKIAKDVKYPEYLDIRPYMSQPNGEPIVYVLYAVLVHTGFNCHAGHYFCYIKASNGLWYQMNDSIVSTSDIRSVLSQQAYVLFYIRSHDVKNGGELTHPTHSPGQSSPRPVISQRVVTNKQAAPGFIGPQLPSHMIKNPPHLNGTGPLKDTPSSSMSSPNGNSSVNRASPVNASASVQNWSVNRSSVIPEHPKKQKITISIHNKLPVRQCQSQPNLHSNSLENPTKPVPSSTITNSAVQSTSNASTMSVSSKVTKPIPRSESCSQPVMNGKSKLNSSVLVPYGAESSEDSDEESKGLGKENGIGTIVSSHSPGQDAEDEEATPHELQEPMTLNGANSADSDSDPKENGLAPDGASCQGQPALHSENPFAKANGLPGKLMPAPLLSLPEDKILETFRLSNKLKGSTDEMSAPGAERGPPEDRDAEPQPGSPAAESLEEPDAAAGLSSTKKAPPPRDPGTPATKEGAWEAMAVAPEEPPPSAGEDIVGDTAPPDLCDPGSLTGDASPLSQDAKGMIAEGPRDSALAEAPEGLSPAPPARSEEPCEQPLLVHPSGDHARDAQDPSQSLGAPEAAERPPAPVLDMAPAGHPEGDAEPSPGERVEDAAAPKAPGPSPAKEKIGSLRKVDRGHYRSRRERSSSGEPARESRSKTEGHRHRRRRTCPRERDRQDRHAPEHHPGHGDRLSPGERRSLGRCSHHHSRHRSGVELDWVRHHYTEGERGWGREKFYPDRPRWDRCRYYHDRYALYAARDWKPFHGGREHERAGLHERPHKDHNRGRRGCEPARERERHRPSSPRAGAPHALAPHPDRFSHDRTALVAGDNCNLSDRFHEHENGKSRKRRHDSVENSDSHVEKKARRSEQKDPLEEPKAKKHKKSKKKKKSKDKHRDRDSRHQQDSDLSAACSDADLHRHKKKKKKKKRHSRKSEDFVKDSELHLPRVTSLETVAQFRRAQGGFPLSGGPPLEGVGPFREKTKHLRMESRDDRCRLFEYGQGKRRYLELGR
Outline: (§1)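 HEK293T lysate (495 µg per sample, in Tris/CHAPS/IGEPAL buffer with protease inhibitors) was exposed in triplicate for 3 h to fragment at 200 µM or to vehicle, then to Biotin-Ahx-Ub-VS at 0.5 µM final for 1 h. Labelled DUBs were enriched on NeutrAvidin, digested with LysC and trypsin, and analysed by diaPASEF LC-MS/MS. Spectronaut label-free quantities were normalised to the global median, and values are average log2 ratios of fragment over vehicle from an unpaired t-test. Only proteins with ≥2 unique peptides were used.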

USP46 = USP46 (UniProt P62068)
USP46, sequence (P62068 whole entry): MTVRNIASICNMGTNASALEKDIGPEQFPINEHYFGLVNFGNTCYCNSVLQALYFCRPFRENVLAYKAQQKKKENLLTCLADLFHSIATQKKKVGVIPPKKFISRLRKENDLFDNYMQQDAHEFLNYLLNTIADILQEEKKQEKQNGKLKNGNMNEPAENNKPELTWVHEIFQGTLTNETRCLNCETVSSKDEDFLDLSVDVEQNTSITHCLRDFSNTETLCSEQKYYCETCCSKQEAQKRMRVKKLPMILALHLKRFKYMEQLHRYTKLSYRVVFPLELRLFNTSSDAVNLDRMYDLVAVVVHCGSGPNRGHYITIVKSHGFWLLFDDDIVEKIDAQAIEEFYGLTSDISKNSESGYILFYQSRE
Outline: as §1

USP47 = biological target: T2, USP47 (UniProt Q96K76)
T2 sequence (whole entry): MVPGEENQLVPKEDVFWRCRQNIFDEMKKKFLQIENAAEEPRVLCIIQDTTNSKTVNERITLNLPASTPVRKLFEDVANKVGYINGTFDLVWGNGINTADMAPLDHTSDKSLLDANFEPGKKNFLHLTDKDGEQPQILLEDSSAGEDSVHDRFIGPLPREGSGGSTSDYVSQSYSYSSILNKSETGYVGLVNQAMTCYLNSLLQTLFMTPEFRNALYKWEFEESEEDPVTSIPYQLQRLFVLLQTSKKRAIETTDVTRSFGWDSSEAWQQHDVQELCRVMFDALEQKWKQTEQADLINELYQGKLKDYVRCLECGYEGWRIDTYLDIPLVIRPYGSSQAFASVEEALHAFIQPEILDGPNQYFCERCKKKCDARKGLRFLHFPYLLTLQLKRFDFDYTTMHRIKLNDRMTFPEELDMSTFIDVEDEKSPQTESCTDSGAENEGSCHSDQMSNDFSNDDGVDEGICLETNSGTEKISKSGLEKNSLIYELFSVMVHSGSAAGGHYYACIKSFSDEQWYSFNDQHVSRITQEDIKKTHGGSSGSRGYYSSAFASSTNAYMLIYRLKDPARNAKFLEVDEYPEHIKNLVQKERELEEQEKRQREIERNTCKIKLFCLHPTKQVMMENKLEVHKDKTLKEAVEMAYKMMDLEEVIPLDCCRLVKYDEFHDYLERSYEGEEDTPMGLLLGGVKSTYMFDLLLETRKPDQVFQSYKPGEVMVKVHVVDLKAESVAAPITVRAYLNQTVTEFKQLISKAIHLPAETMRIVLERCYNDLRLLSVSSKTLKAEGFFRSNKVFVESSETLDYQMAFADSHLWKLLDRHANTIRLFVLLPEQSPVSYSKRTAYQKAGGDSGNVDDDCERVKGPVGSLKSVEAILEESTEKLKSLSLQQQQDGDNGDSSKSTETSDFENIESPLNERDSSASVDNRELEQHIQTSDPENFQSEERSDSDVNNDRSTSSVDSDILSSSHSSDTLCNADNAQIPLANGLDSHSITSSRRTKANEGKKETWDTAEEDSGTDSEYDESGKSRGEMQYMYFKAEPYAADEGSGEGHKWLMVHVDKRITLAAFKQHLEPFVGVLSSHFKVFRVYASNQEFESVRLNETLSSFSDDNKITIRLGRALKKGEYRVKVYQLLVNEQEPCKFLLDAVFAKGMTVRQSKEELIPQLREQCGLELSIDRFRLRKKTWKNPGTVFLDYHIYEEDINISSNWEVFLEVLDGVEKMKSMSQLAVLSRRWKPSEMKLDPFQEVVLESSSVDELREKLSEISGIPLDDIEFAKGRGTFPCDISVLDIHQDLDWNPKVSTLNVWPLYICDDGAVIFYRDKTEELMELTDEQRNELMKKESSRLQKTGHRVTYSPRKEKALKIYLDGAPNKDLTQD
Outline: as §1

USP48 = biological target: T3, USP48 (UniProt Q86UV5)
T3 sequence (whole entry): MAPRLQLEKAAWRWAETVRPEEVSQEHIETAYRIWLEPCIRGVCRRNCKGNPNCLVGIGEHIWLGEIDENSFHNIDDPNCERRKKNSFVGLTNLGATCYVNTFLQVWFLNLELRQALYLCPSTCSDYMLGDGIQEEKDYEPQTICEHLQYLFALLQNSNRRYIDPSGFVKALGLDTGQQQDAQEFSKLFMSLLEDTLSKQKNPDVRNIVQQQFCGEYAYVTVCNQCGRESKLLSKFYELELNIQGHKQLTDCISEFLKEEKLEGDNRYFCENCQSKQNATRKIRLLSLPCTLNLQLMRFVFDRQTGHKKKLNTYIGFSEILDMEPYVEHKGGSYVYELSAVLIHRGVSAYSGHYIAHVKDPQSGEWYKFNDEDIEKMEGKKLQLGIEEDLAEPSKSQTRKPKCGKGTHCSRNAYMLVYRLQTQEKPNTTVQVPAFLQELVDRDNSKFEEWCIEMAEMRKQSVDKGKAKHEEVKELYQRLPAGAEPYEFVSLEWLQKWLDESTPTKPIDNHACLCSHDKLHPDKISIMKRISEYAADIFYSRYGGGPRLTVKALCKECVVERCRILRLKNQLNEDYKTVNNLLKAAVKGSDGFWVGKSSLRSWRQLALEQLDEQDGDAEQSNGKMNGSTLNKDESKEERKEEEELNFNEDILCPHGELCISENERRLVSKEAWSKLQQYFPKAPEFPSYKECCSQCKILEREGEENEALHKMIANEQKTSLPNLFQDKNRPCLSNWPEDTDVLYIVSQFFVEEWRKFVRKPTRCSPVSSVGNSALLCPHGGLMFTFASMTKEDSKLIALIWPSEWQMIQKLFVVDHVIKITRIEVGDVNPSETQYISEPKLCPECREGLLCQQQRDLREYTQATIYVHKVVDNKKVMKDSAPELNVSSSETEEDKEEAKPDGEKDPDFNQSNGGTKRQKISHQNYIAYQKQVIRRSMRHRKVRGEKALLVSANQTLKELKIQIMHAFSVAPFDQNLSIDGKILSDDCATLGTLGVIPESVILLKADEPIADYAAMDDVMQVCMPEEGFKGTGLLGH
Outline: as §1

USP5 = biological target: T4, USP5 (UniProt P45974)
T4 sequence (whole entry): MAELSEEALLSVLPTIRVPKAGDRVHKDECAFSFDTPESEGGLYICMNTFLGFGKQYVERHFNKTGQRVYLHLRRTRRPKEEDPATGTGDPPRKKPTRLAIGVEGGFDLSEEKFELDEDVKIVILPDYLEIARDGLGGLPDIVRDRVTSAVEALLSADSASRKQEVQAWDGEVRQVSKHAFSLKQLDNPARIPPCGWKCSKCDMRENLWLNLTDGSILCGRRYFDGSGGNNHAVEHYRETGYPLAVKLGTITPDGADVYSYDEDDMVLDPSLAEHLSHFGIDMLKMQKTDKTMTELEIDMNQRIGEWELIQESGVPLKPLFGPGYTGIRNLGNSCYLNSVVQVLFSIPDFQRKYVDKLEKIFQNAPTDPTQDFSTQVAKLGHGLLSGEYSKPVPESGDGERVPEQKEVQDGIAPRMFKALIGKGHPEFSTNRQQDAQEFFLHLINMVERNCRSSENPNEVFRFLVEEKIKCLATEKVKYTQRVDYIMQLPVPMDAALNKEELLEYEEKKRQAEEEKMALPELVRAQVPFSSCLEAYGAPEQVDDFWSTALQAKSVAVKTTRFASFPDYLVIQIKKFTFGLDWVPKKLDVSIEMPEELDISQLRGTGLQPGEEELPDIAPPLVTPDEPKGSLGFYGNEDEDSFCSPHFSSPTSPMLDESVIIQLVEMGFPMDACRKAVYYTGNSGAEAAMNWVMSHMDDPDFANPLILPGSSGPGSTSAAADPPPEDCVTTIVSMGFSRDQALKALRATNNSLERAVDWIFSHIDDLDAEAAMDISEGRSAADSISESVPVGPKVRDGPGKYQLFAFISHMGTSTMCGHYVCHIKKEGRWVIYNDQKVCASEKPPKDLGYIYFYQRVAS
Outline: as §1

USP54 = USP54 (UniProt Q70EL1)
USP54, sequence (Q70EL1 whole entry): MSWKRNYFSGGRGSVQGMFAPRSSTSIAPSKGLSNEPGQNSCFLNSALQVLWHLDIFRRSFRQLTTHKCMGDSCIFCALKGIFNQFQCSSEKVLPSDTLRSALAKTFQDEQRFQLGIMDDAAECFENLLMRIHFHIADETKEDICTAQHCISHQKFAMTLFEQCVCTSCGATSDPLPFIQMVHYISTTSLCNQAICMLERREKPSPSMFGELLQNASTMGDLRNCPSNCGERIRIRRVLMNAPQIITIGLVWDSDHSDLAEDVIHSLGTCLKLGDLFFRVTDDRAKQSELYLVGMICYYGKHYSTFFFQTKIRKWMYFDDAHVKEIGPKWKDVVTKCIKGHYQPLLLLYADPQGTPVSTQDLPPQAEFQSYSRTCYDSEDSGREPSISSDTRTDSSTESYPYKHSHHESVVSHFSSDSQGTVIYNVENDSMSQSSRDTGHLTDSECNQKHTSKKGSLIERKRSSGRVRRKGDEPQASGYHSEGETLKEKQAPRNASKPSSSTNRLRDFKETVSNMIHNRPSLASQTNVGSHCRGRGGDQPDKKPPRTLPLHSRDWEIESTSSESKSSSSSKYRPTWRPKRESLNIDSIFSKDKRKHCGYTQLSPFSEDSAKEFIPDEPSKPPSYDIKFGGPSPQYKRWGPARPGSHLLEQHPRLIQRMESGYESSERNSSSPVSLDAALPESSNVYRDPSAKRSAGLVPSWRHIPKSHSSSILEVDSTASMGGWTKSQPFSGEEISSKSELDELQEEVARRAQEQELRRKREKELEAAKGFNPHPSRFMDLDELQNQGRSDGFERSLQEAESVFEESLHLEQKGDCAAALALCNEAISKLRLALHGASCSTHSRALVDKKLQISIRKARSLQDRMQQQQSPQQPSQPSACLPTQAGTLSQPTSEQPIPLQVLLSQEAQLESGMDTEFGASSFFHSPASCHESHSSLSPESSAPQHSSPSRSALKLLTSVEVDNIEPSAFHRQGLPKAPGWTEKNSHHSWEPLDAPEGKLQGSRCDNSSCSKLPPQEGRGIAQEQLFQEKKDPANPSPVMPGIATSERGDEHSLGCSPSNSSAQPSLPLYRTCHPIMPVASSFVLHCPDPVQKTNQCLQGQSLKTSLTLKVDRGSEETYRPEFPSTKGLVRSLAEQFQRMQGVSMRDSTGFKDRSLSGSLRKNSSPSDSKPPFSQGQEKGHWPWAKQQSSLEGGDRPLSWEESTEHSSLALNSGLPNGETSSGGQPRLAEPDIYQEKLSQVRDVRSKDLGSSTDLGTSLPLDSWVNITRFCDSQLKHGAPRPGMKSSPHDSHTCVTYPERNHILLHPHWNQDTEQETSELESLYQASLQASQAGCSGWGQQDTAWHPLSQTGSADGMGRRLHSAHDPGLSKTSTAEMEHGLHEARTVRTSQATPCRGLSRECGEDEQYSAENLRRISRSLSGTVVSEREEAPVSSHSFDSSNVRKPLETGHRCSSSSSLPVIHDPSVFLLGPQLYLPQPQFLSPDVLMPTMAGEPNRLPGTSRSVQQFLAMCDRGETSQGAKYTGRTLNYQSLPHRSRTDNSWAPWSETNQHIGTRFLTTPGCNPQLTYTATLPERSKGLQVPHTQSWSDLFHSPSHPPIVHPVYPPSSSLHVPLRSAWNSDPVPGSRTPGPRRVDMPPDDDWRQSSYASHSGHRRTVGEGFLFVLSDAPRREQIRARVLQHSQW
Outline: as §1

USP7 = USP7 (UniProt Q93009)
USP7, sequence (Q93009 whole entry, looked up): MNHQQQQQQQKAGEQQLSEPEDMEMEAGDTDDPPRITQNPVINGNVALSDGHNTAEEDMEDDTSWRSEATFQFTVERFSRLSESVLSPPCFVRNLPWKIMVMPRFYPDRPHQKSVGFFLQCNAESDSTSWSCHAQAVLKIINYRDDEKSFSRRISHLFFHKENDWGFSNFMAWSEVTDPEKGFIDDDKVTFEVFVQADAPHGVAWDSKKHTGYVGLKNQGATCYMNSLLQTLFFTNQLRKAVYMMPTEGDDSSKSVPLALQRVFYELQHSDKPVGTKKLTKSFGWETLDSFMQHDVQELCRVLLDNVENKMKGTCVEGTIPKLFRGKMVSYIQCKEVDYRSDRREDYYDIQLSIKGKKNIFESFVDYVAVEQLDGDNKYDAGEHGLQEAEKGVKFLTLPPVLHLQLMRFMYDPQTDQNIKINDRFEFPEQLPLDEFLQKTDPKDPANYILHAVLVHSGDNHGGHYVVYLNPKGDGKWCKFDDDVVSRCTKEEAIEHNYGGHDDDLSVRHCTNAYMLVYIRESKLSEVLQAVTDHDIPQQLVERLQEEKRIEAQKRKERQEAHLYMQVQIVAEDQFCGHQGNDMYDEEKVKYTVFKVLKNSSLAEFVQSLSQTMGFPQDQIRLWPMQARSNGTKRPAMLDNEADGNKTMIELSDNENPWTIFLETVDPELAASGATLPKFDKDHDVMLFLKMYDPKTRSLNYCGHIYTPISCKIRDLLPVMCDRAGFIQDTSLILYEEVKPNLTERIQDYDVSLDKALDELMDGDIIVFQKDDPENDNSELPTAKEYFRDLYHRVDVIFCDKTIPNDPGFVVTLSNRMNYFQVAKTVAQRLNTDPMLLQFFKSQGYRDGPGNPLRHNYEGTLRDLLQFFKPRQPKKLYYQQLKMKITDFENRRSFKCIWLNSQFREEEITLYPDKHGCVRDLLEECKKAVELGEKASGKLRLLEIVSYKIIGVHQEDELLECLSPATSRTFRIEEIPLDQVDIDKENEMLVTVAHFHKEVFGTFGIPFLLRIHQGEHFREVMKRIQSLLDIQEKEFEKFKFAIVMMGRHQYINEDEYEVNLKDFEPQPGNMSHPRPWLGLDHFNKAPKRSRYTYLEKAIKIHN
Outline: as §1

USP8 = biological target: T5, USP8 (UniProt P40818)
T5 sequence (whole entry): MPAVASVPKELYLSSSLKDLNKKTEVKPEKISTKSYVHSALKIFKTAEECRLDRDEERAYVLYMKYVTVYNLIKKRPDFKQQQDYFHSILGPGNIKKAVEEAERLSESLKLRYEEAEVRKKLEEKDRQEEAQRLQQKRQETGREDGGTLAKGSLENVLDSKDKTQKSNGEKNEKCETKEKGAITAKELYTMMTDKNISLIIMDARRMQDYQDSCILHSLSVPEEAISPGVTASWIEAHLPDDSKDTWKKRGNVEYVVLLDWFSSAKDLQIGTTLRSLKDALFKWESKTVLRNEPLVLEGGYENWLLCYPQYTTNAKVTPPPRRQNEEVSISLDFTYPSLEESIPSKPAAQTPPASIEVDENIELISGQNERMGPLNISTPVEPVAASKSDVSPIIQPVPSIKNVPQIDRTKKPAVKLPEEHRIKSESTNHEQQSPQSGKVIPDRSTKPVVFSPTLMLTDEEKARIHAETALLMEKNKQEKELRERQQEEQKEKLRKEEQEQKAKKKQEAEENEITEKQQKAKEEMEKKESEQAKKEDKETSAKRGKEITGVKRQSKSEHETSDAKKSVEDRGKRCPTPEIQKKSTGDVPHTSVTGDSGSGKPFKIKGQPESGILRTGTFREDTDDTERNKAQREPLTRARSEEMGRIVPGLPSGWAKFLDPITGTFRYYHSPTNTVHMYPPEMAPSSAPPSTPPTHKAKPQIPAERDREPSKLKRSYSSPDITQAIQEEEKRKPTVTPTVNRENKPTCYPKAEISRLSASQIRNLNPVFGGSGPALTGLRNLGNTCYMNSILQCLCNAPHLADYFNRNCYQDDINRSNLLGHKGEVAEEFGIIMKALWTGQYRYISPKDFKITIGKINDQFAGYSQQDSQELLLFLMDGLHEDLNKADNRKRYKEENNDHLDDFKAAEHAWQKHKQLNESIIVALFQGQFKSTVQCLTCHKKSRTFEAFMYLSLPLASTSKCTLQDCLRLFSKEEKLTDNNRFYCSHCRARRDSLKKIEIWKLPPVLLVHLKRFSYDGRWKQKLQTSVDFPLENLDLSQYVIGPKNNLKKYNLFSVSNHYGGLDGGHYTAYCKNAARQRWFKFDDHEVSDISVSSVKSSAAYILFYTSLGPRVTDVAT
Outline: as §1

Measured: log2 ratio of Biotin-Ahx-Ub-VS probe labelling

O=C(CCl)N1CCOC(c2cccc(F)c2)C1 (stereo not drawn)
active: USP48 -1.36
inactive: USP42 -0.424 | USP46 -0.374 | USP47 -0.467 | USP5 0.362 | USP54 0.45 | USP7 -0.705 | USP8 -0.461
